Source: PubChem BioAssay
Rows were chosen to be rich in hits. Some 7% of all compounds tested hit in one or more screens of this group.
PI5P4K alpha inh: inhibitors of human PI5P4K alpha | AID 652105 | PI5P4Kalpha enzyme, ADP-Glo luminescence, 60 min; hits give low values | max response, % | actives 1.2% (n = 330,000); active = max response of -50% or lower; inconclusive = between -30% and -50%; inactive = -30% or higher; also: value at the top dose of about 77 µM; % is scaled to controls: 0 for no effect and ±100 for the full control effect
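Reactions run in 0.038 M HEPES pH 7.4, 0.28 mM EGTA, 0.1% CHAPS and 5% DMSO, with PI5P4Kalpha, substrate, compound and 5 microM ATP final, one hour at room temperature. Readout is ADP-Glo luminescence.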
JMJD2A Tudor inh: blocks the human JMJD2A Tudor domain; actives 4.4% (n = 390,000); AlphaScreen JMJD2A-Tudor / H3K4me3 peptide binding; O75164; Potency, µM (series often up to 114 µM), for inactives: at the highest dose activity change, negative = inhibition, actives largely listed as inhibitors; also: potency is read from the fitted curve at half-maximal effect; % is scaled to controls: 0 for no effect and ±100 for the full control effect; nearly all actives have a fitted effect of over 50% in size
BAZ2B inh: inhibitors of human BAZ2B bromodomain. Q9UIF8. AlphaScreen BAZ2B-H3K14Ac peptide displacement. Potency, µM (top dose mostly 114 µM), for inactives: at the highest dose activity change, negative = inhibition, actives largely listed as inhibitors. actives 4.4% (n = 360,000). AID 504333; also: potency is read from the fitted curve at half-maximal effect; % is scaled to controls: 0 for no effect and ±100 for the full control effect; nearly all actives have a fitted effect of over 60% in size
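In this displacement format the biotinylated H3(5-23) peptide acetylated at Lys14 serves as ligand at 50 nM, with BAZ2B at 50 nM in PBS pH 7.4 containing 0.01% Tween-20. Donor and acceptor beads are 10 ug/mL final.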
PLK1 PBD block: PLK1 (human) polo-box domain binding inhibition | P53350 | Plk1 PBD binding of FITC phosphopeptide, fluorescence polarization | Potency, µM, inactives show max response, negative = inhibition, hits mostly inhibitors | actives 2.8% (n = 360,000) | AID 720504; also: potency is read from the fitted curve at half-maximal effect; series mostly up to about 57 µM; % is scaled to controls: 0 for no effect and ±100 for the full control effect; nearly all actives have a fitted effect of over 65% in size
KAT2A inh: GCN5L2 (KAT2A) acetyltransferase inhibition. Q92830. GCN5L2 HAT assay, ThioGlo1 CoA-SH fluorescence. Potency, µM (highest dose often 58.9 µM), without a hit: at the top dose activity change, negative = inhibition, most hits filed as inhibitors. actives 0.21% (n = 390,000). AID 504327; also: potency is read from the fitted curve at half-maximal effect; % is scaled to controls: 0 for no effect and ±100 for the full control effect
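ThioGlo1-coupled HAT assay: 20nM GCN5L2, 70uM acetyl-CoA, 75uM H3(1-25) peptide, pH 7.5. Fluorescence read at 340/540nm at start and after 20 min at room temperature.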
HP1b binding inh: HP1-beta chromodomain-methylated histone interaction inhibition; P83916; actives 0.56% (n = 390,000); AID 540317; AlphaScreen HP1-beta / biotin-H3K9me3 peptide binding; Potency, µM (doses to about 114 µM), inactives show top-dose activity change, negative = inhibition, hits mostly inhibitors; also: potency is read from the fitted curve at half-maximal effect; nearly all actives have a fitted effect of over 70% in size
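AlphaScreen: HP1-beta (50 nM) preformed 30 min with biotin-H3(1-18)K9me3 peptide (50 nM) in PBS pH 7.4, 0.01% Tween-20. Compound added for 30 min at RT, then streptavidin donor/nickel chelate acceptor beads (10 ug/mL) for 30 min.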
* = called active by the depositor; i = inactive; ? = inconclusive; · = no result given; [ ] = remark or other dose. Unless noted, calls follow the shape of the dose curve; as a rule, active = well fitted curve in the direction sought with a large enough effect; inconclusive = small, poorly fitted or top-dose-only effect, or another doubt; inactive = no such curve, though single readings can be large; an effect the other way counts as inactive or inconclusive.

SMILES	PI5P4K alpha inh	JMJD2A Tudor inh	BAZ2B inh	PLK1 PBD block	KAT2A inh	HP1b binding inh
C[C@@H]1C=C(C(=O)O)O[C@H](OCc2ccc(CO)cc2)C1	-2.6	-13.6%	-37.6%	-21.7%	1.0%	23.4%
O=C(O)c1ccccc1Nc1ccccc1	-0.6	-23.4%	-6.0%	-11.9%	-11.6%	20.2%
O=C1CCc2cccc(O)c2N1	12.9	79.4µM*	·	0.7%	·	-27.2%
Cc1ccc(NP(=O)(Nc2ccc(C)cc2)Nc2ccc(C)cc2)cc1	-0.5	-29.7%	-29.5%	-0.4%	-3.3%	4.6%
CC1=C(C(=O)OC2CCCCCC2)C(c2cccc(Cl)c2)CC(=O)N1 (configuration not stated)	·	-8.9%	-3.0%	·	-1.8%	23.5%
CCN1CCN(S(=O)(=O)c2c(C)cc(C)cc2C)CC1	-1.4	-14.4%	?	-7.0%	-0.5%	47.9%
O=C(CNC(=O)c1ccc(N2C(=O)c3ccccc3C2=O)cc1)OCC(=O)c1ccccc1	-18.3	-27.5%	-1.0%	23.8µM*	-1.8%	-6.4%
CC(C(=O)NCc1ccc(Cl)cc1)n1ccc2cc(S(=O)(=O)N3CCCC3)ccc21 (configuration not stated)	·	-13.1%	-13.6%	·	-6.1%	37.9%
CCCCNS(=O)(=O)c1cc(-c2nn(C)c(=O)c3ccccc23)ccc1C	-22.3	-35.6%	?	-11.5%	-0.3%	22.0%
C/C(=N\Nc1ccc(S(=O)(=O)Nc2ccc(Cl)cc2)cc1[N+](=O)[O-])c1ccc(N2CCOCC2)cc1	5.9	5.01µM*	7.94µM*	-7.7%	-6.7%	?
CC(=O)Nc1ccc(S(=O)(=O)NCC2CCC(C(=O)NCCN(CC(C)C)CC(C)C)CC2)cc1 (configuration not stated)	·	1.3%	4.1%	·	1.7%	-4.6%
O=C(Nc1ncn[nH]1)c1ccc(Cl)c(Cl)c1	-12.2	-19.2%	-5.5%	?	-10.4%	47.4%
Nc1nn(-c2ccccc2)c(N)c1N=Nc1ccccc1F	171.8	?	35.5µM*	-8.4%	-5.0%	-33.5%
COc1ccc(/C=C/C(=O)Nc2cc(C)on2)cc1	-16.6	?	4.1%	29.9µM*	2.1%	?
CC(C)(C)OC(=O)Cc1nnc(-c2cc3ccccc3[nH]2)s1	·	-14.4%	·	·	·	·
Cc1ccc(S(=O)(=O)N2CCN(C(=O)c3ccc4ccccc4n3)CC2)c(C)c1	-10.1	35.5µM*	50.1µM*	-4.4%	2.3%	8.2%
Cc1cc(C)c2nc(C)cc(N/N=C/c3ccc(O)cc3)c2c1	-14.9	50.1µM*	39.8µM*	-21.4%	-10.7%	5.6%
COc1ccc(CNC(=O)c2c([S-])n(-c3ccc(C)cc3)c3cccc[n+]23)cc1	8.0	3.16µM*	·	?	-5.5%	11.9%
CCOc1ccc(C(=O)NCc2nc3cccnc3n2Cc2cccc(OC)c2)cc1	·	-11.6%	-1.8%	·	-8.2%	27.5%[57 µM]
Cc1cc(C)n2nc(CC(=O)NNC(=O)c3ccccc3Cl)nc2n1	-0.5	4.8%	13.6%	2.8%	-4.3%	55.1%
COc1ccc2sc(-c3ccccc3OC)c(C#Cc3cncn3C)c2c1	41.5	39.8µM*	·	0.4%	-7.8%	-0.3%
COCC(C)(C)COS(N)(=O)=O	1.4	-2.9%	6.4%	-7.7%	-8.2%	30.3%
Cc1ccc2nc(N(CCN(C)C)C(=O)c3ccc4c(c3)OCCO4)sc2c1	-5.6	?	?	-0.2%	-17.6%	14.8%
CC(C)(C)S(=O)(=O)/C(C#N)=N/Nc1ccc(C#N)cc1	1.1	-23.1%	70.8µM*	-11.9%	-3.4%	21.7%
COc1ccc(OC)c(-c2nnc3n(CCc4ccccc4)c(=O)c4ccccc4n23)c1	·	-27.2%	-17.5%	·	-10.2%	27.2%
SMILES	PI5P4K alpha inh	JMJD2A Tudor inh	BAZ2B inh	PLK1 PBD block	KAT2A inh	HP1b binding inh
O=C(COc1cccc([N+](=O)[O-])c1)N/N=C/c1ccco1	?	?	?	-18.0%	-1.3%	3.4%
CCOC(=O)C1C(=O)NC(SC)=C(C#N)C1c1ccccc1F (configuration not stated)	·	-17.2%	2.7%	-16.4%	-10.1%	5.0%
Cc1cc(OCC(=O)N(Cc2ccc(N(C)C)cc2)Cc2ccco2)cc(C)c1Cl	·	14.1µM*	10µM*	·	-9.5%	-16.7%
Cc1ccccc1C1c2[nH]c3ccccc3c2CCN1C(=O)c1ccc(=O)n(C)n1 (configuration not stated)	-0.9	?	10µM*	-1.5%	-2.7%	-2.8%
O=C1c2ccccc2-c2onc3ccc(NCc4ccco4)c1c23	-20.3	?	111.9%	3.36µM*	-4.4%	i
COc1cccc(NC(=O)c2nc(S(C)(=O)=O)ncc2Cl)c1	1.5	-4.5%	-16.5%	23.8µM*	-3.8%	83.4%
COc1cccc(-n2c(-c3ccc4[nH]c(C)c(C)c4c3)n[nH]c2=S)c1	-9.9	?	?	-7.5%	-3.9%	-6.2%
CC(C)c1nc(C(=O)N2CCCC(N3CCN(c4cccc(Cl)c4)CC3)C2)cs1 (configuration not stated)	-0.1	-31.2%	-32.1%	-4.9%	-19.8%	-8.4%
CCC(=O)Nc1nnc(-c2ccco2)o1	0.0	44.7µM*	?	0.7%	-2.9%	30.6%
CCOC(=O)C1(C)NC(c2ccccc2F)C2C(=O)N(c3cccc(C(C)=O)c3)C(=O)C21 (configuration not stated)	?	35.5µM*	18.7%	3.77µM*	-3.4%	?
Cc1c2ccccc2nc2c(F)c(NCCO)c(F)c(F)c12	?	-31.8%	-1.7%	6.7µM*	-17.8%	-4.2%
Cc1ccccc1CSc1nccn1-c1ccccc1	-2.7	?	35.5µM*	-13.3%	-18.3%	?
O=C(OCc1nnc(-c2ccccc2)o1)c1cccc(S(=O)(=O)N2CCOCC2)c1	-4.6	-16.6%	-4.1%	-2.9%	1.8%	33.7%
CC(CNS(=O)(=O)c1ccccc1)(c1ccccc1)N1CCCCC1 (configuration not stated)	-1.5	-3.4%	-1.0%	-4.9%	-0.1%	33.8%
COc1ccc([N+](=O)[O-])cc1NC(=S)Nc1ccccc1	5.5	-21.5%	-8.7%	-29.9%	-1.4%[0.501 µM]	9.5%
O=C1C(=O)N(C2CCS(=O)(=O)C2)C(c2cccc(O)c2)/C1=C(/O)c1ccc(Cl)cc1 (configuration not stated)	-6.8	?	79.4µM*	-8.6%	-6.4%	-2.1%
CCN1C(=O)/C(=C2\SC(=S)N(CCCOC)C2=O)c2ccccc21	-2.5	?	?	-1.7%	-5.3%	?
Nc1ncnc(N)c1N=Nc1ccccc1	-13.9	-14.6%	-5.5%	-9.2%	1.6%	16.4%
CCc1ccc(C(=O)COC(=O)CNC(=O)c2ccc(N3C(=O)c4ccccc4C3=O)cc2)cc1	·	-14.1%	?	-4.4%	0.0%	17.6%
CC(=C1SC(=S)NC1=O)c1ccccc1	-53.9*	-33.3%	·	-9.6%	·	-11.9%
CC(=O)c1ccc(N2CCN(C(=O)C3CCCN(S(=O)(=O)c4c(C)[nH]c(=O)[nH]c4=O)C3)CC2)cc1 (configuration not stated)	5.5	-18.0%[11.4 µM]	-34.9%	15µM*	-3.2%	-19.0%
